High-throughput results deposited in PubChem by several laboratories.
Sampled rows, rich in hits. Any-hit rate of the full collection: about 2.4%.
TNF death inh: blocks TNF-alpha induced death of Jurkat FADD-/- cells; 0.068% of 220,000 active; activation (protection from cell death), % at 10 µM; Jurkat FADD-/- TNF necroptosis rescue, ATP luminescence, 24 h; 0 = TNF only, 100 = no-TNF cells;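 active = activation, meaning protection from cell death, of at least 50% relative to plate controls; inactive = activation below 50%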;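 note: necroptosis triggered by 40 ng/mL TNF-alpha added together with compound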
MCL1 BIM primary: disrupts human MCL1 binding to BIM-BH3 peptide; AID 2057; 0.68% of 320,000 active; GST-MCL1 / FITC-Bim-BH3 fluorescence polarization; Q07820; inhibition, % at 10.9 µM;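 active = inhibition above the mean inhibition of all tested compounds plus 3 SD, set per campaign, cut at about 40% in these data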;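 note: higher means more loss of mP so more displacement of Bim peptide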
Target sequence (Q07820 whole entry, looked up): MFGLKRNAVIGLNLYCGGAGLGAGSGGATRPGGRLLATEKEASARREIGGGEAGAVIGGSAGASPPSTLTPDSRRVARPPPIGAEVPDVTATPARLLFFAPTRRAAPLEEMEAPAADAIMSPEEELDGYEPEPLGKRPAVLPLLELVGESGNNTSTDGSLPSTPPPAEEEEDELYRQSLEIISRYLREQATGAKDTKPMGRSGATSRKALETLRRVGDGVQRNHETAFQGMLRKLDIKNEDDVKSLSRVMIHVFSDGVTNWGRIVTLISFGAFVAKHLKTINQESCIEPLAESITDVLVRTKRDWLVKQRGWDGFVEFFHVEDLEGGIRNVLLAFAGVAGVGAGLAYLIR
L929 necroptosis: L929 zVAD cell death inhibition; L929 zVAD necroptosis rescue, ATP luminescence, 24 h; with zVAD 60 µM; viability rescue, % at 10 µM; 0.38% of 220,000 active; AID 1377;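 active = activation, scaled between plate controls, above about 75%, limit read from the data; inactive = activation under that limit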
Mcl1 Noxa PPI: Mcl-1/Noxa interaction inhibition. Q07820. TR-FRET Mcl-1/Noxa peptide binding, 2 h. inhibition, % at 21.7 µM. 1.5% of 220,000 active;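 active = compounds that cut the protein-peptide binding signal by more than 50% relative to plate controls in a single-dose test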;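 note: His-tagged Mcl-1 with rhodamine Noxa BH3 peptide and terbium anti-His antibody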
Mcl-1 Bim block: disrupts Bim peptide binding to human Mcl-1 | Bead-based flow cytometry, Bim peptide-Mcl-1 binding | inhibition, % at 10 µM | 0.1% of 190,000 active | Q07820; in the data active = inhibition above about 40%
Mcl1-Bid inh: Mcl-1/Bid interaction inhibition | inhibition, % at 21.7 µM | 0.97% of 220,000 active | TR-FRET Mcl-1/Bid-Dy647 peptide binding, 1536-well | Q07820;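 active = compounds that cut the binding signal by more than half at the single screening dose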;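 note: His-tagged Mcl-1 with europium anti-His antibody binding Bid BH3 peptide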
Large screens that a line does not name were inactive.

O=C(Nc1cccc(-c2cnc3ccccc3n2)c1)c1ccco1	none
Cc1ccc2oc(=O)n(Cc3ccc(F)cc3)c2c1	none (no result: TNF death inh, L929 necroptosis, Mcl1 Noxa PPI, Mcl-1 Bim block, Mcl1-Bid inh)
COCCN=c1scc(-c2ccco2)n1/N=C/c1ccc(O)c(O)c1O	Mcl1 Noxa PPI 103
COc1cccc(C(=O)N2CCN(Cc3ccccn3)CC2)c1OC	Mcl1-Bid inh 68
Cn1c(N)nc2nc(CCc3ccccc3)c(=O)[nH]c2c1=O	MCL1 BIM primary 41 (no result: TNF death inh, L929 necroptosis, Mcl1 Noxa PPI, Mcl-1 Bim block, Mcl1-Bid inh)
O=c1c2ccccc2nc(COc2ccccc2)n1/N=C/c1cn[nH]c1-c1ccccc1	Mcl1-Bid inh 55.8
CCCCN1C[C@H](Cc2ccccc2)[C@@H](CC(=O)Nc2ccccc2)C1=O	none (no result: TNF death inh, L929 necroptosis, Mcl1 Noxa PPI, Mcl-1 Bim block, Mcl1-Bid inh)
Cc1ccc(-c2ccc(/C=N/N=C3/NC(=O)C(CC(=O)O)S3)o2)c([N+](=O)[O-])c1 (stereo not drawn)	none
COc1ccc(S(=O)(=O)Nc2cc(Sc3ncn[nH]3)c(O)c3ccccc23)cc1	Mcl1 Noxa PPI 91 (no result: MCL1 BIM primary)
COc1ccc(N2CCC(CNC(=S)Nc3cc(C)cc(C)c3)C2)cc1 (stereo not drawn)	none (no result: Mcl-1 Bim block)
CC1Sc2ccc(S(=O)(=O)CCC(=O)NC3CCCCC3C)cc2NC1=O (stereo not drawn)	none (no result: TNF death inh, L929 necroptosis, Mcl1 Noxa PPI, Mcl-1 Bim block, Mcl1-Bid inh)
O=C(COC(=O)c1ccc2ccccc2c1)NCCCc1ccccc1	Mcl1-Bid inh 81.0
Cc1ccc(Cl)cc1NC(=O)c1cc(NC(=O)C2CCCCC2C(=O)O)ccc1N1CCOCC1 (stereo not drawn)	none (no result: TNF death inh, L929 necroptosis, Mcl1 Noxa PPI, Mcl-1 Bim block, Mcl1-Bid inh)
O=C(N/N=C1/C(=O)c2cccc3cccc1c23)c1ccc(Cl)cc1	MCL1 BIM primary 45.9, Mcl1-Bid inh 87.7
COC1=C/C(=C/c2c(N)n3c(nc2=O)sc2cc(S(C)(=O)=O)ccc23)C=CC1=O	Mcl1 Noxa PPI 54.3 (no result: Mcl-1 Bim block)
CC(=O)Nc1sc(N/N=C\c2ccccc2)nc1-c1cccs1	Mcl1 Noxa PPI 55.4
COc1ccc(-n2c(SCC(=O)O)nc3sc4c(c3c2=O)CCCC4)cc1	none (no result: TNF death inh, L929 necroptosis, Mcl1 Noxa PPI, Mcl-1 Bim block, Mcl1-Bid inh)
CCOC(=O)CC1=C(C(=O)OCC)C(c2ccc(C)o2)C(C#N)=C(N)O1 (stereo not drawn)	none
Cc1ccccc1OCC(=O)N/N=C/c1cccc2cccnc12	none (no result: TNF death inh, L929 necroptosis, Mcl1 Noxa PPI, Mcl-1 Bim block, Mcl1-Bid inh)
CCc1nnc(NC(=O)c2ccc3ncsc3c2)s1	Mcl1-Bid inh 56 (no result: Mcl-1 Bim block)
CCCCCCCCCCCCCCCCn1cc[n+](CC(C)=O)c1	Mcl1-Bid inh 59 (no result: MCL1 BIM primary)
COc1ccc(S(=O)(=O)NCC(=O)Nc2ccc3c(c2)OCCO3)cc1OC	none (no result: TNF death inh, L929 necroptosis, Mcl1 Noxa PPI, Mcl-1 Bim block, Mcl1-Bid inh)
C[C@H](O)Cc1cn(-c2cc3cc(C#Cc4ccsc4)ccc3oc2=O)nn1	none (no result: TNF death inh, L929 necroptosis, Mcl1 Noxa PPI, Mcl-1 Bim block, Mcl1-Bid inh)
O=S1(=O)N=C(N(CCO)/N=C/c2ccc(Cl)cc2)c2ccccc21	none (no result: TNF death inh, L929 necroptosis, Mcl1 Noxa PPI, Mcl-1 Bim block, Mcl1-Bid inh)
CCOC(=O)CC1=C(C(=O)OCC)C(c2ccc(OC)cc2OC)C(C#N)=C(N)O1 (stereo not drawn)	MCL1 BIM primary 42.6
O=C(Oc1ccc(-c2cnc3ccccc3n2)cc1)c1ccco1	L929 necroptosis 78.8
CC(C)c1c(Cl)c(O)c(-c2ccccc2)c(=O)n1-c1ccc(F)cc1	Mcl1-Bid inh 57
CC(C)(C)c1cc(C(c2cccnc2)N2CCN(CCO)CC2)cc(C(C)(C)C)c1O (stereo not drawn)	Mcl1-Bid inh 55
